# A number with no mark means an inactive call.
# Tests used:
# Experiment in all cases: log2 ratio of Biotin-Ahx-Ub-VS probe labelling (fragment/DMSO); higher = less target engagement (more negative = stronger competition), active = hit call of the paper (q ≤ 0.05, log2 ratio ≤ -1)
# Settings in all cases: compound concentration: 200 uM; treatment time: 3 h
# OTUD6B = target: T1, OTUD6B (UniProt Q8N6M0)
# T1 sequence (whole entry): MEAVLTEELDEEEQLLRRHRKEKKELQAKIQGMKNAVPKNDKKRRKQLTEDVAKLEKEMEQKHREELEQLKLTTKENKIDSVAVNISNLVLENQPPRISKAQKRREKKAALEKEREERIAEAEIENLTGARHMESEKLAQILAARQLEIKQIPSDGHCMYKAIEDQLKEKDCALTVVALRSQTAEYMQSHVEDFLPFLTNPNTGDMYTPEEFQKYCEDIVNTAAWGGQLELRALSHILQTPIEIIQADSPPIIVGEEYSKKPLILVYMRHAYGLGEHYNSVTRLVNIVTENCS
# In short: (§1)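 Using Biotin-Ahx-Ub-VS at 0.5 µM final for 1 h, DUBs were labelled in HEK293T lysate (495 µg per sample) that had first been treated in triplicate with fragment at 200 µM or vehicle for 3 h. NeutrAvidin enrichment, LysC and trypsin digestion and diaPASEF LC-MS/MS followed. Spectronaut label-free quantities were global-median-normalised. Values are average log2 fragment/vehicle ratios by unpaired t-test, using proteins with ≥2 unique peptides.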
# OTUD7B = target: T2, OTUD7B (UniProt Q6GQQ9)
# T2 sequence (whole entry): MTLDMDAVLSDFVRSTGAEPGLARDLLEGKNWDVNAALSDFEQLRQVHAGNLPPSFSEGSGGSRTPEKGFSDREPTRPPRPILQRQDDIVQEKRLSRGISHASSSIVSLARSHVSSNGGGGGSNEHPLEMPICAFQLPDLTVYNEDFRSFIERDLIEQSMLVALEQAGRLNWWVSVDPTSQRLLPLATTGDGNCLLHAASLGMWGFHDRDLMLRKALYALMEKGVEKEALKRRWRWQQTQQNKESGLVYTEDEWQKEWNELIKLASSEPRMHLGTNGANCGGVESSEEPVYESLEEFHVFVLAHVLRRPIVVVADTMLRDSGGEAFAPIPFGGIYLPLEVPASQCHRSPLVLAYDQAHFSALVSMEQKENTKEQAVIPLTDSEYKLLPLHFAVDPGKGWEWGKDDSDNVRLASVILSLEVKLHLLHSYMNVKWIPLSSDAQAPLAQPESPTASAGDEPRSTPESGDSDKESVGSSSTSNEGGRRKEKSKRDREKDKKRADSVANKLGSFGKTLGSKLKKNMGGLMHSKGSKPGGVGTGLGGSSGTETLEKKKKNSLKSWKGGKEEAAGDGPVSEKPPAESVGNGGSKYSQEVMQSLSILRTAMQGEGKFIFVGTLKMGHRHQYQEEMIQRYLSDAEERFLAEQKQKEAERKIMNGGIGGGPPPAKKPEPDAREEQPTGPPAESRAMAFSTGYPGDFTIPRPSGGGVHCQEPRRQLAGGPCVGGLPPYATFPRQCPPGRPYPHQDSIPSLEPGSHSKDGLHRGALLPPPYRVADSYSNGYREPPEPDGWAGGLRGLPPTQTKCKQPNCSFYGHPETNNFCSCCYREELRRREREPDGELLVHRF
# In short: as §1
# PRPF8 = PRPF8 (UniProt Q6P2Q9)
# In short: as §1
# PSMD7 = target: T3, PSMD7 (UniProt P51665)
# T3 sequence (whole entry): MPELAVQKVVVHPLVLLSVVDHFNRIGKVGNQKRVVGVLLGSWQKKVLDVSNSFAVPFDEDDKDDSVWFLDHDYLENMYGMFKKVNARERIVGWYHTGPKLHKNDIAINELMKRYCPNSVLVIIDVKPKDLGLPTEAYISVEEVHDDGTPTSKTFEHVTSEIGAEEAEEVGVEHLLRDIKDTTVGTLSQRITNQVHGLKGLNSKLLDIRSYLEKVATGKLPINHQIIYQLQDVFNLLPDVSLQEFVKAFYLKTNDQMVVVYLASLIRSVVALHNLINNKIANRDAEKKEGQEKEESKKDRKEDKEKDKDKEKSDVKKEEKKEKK
# In short: as §1
# UCHL1 = UCHL1 (UniProt P09936)
# In short: as §1
# UCHL3 = target: T4, UCHL3 (UniProt P15374)
# T4 sequence (whole entry): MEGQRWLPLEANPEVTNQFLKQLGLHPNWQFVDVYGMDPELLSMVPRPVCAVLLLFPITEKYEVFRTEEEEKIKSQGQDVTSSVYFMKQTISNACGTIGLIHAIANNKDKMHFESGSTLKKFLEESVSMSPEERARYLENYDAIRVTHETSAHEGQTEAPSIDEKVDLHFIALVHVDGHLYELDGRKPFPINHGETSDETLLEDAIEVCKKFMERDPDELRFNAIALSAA
# In short: as §1
# UCHL5 = target: T5, UCHL5 (UniProt Q9Y5K5)
# T5 sequence (whole entry): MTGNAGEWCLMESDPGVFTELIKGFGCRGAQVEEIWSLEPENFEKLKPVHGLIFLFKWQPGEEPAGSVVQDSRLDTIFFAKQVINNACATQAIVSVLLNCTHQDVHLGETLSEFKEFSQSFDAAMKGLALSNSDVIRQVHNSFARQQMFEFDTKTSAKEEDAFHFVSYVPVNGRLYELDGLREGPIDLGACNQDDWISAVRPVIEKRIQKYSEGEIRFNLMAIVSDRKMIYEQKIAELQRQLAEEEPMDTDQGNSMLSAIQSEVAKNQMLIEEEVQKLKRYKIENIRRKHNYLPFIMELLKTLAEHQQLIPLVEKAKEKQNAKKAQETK
# In short: as §1
# USP10 = USP10 (UniProt Q14694)
# In short: as §1
# USP15 = target: T6, USP15 (UniProt Q9Y4E8)
# T6 sequence (whole entry): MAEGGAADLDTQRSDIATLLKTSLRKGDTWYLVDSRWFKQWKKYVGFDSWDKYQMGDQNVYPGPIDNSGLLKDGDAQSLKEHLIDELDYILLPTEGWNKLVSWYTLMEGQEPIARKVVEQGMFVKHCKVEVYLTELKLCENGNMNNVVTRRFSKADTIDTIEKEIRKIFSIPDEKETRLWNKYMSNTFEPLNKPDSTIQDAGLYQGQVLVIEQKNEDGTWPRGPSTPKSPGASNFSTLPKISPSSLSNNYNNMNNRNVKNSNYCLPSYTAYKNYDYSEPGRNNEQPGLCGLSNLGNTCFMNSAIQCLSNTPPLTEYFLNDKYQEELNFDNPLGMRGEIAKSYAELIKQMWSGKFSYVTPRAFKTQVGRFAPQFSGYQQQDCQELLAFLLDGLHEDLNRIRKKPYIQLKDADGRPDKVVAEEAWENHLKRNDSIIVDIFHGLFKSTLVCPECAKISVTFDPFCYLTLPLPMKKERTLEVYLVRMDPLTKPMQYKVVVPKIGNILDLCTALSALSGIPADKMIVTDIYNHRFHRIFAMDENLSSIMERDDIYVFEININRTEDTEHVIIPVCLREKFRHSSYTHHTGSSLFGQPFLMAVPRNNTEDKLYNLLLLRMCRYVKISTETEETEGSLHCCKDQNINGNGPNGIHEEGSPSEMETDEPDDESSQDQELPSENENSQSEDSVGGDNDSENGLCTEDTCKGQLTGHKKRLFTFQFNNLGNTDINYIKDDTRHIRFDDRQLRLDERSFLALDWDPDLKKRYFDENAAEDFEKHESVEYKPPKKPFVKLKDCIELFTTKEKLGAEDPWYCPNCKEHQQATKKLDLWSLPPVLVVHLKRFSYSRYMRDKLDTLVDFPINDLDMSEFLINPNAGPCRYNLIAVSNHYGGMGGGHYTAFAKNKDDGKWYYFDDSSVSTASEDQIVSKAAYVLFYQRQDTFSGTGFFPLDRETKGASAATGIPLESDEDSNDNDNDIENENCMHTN
# In short: as §1
# Sequence of UCHL1 (P09936 whole entry, looked up): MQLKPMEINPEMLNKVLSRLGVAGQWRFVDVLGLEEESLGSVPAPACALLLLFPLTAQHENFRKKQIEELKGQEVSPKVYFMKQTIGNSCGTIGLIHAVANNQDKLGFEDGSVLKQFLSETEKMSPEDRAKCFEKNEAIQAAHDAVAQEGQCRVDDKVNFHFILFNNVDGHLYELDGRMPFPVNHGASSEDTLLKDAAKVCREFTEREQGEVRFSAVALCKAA
# Sequence of USP10 (Q14694 whole entry): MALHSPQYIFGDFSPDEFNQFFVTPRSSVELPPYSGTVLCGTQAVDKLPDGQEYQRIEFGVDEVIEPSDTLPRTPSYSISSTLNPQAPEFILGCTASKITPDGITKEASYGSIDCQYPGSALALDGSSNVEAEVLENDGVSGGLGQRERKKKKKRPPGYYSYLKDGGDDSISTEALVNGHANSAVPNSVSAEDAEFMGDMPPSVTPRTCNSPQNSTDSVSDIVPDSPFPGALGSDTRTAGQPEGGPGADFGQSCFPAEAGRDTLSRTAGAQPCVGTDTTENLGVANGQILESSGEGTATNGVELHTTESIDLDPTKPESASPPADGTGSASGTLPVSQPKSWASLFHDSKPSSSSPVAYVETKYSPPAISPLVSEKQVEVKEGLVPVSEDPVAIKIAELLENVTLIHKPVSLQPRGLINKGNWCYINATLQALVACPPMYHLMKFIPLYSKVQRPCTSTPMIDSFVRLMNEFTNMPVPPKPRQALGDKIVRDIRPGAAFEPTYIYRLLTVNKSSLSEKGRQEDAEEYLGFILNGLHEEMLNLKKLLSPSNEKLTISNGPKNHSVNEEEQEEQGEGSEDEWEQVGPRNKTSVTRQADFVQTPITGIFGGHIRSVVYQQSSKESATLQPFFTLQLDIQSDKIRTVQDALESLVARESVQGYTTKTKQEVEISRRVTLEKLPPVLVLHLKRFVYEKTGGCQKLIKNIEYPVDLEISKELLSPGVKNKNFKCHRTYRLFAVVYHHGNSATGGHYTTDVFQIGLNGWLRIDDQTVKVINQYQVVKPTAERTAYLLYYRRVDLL
smiles,measurement,setting,value
Cc1cccc(NC(=O)CCl)c1C,log2 ratio of Biotin-Ahx-Ub-VS probe labelling,OTUD6B,-0.273
same,log2 ratio of Biotin-Ahx-Ub-VS probe labelling,OTUD7B,-0.61
same,log2 ratio of Biotin-Ahx-Ub-VS probe labelling,PRPF8,0.0787
same,log2 ratio of Biotin-Ahx-Ub-VS probe labelling,PSMD7,-0.631
same,log2 ratio of Biotin-Ahx-Ub-VS probe labelling,UCHL1,-0.766
same,log2 ratio of Biotin-Ahx-Ub-VS probe labelling,UCHL3,-1.39 (active)
same,log2 ratio of Biotin-Ahx-Ub-VS probe labelling,UCHL5,-0.0693
same,log2 ratio of Biotin-Ahx-Ub-VS probe labelling,USP10,-0.292
same,log2 ratio of Biotin-Ahx-Ub-VS probe labelling,USP15,-0.43

# — the supplement of paper PMC11732987, “Enantioselective OTUD7B fragment discovery through chemoproteomics screening and high-throughput optimisation” (Communications Chemistry, 2025)
